# Records with an inconclusive call do not appear. Active and inactive are the calls of the source. Unless noted, calls follow the shape of the dose curve; as a rule, active = well fitted inhibition curve with a large enough effect; inconclusive = small, poorly fitted or top-dose-only effect; inactive = flat fitted curve, though single readings scatter. Non-standard residues stand in square brackets, D forms with d. Residues, ends and D or L forms follow the SMILES beside them. *: point of attachment. Sta = CC(C)C[C@H](N)[C@@H](O)CC(=O)O; Isovaleryl = CC(C)CC(=O)*
# Tests used:
# [1] = qHTS for identification of novel therapeutic agents for treatment of microphthalmiaassociated transcription factor (MiT) renal cell carcinoma (RCC) (AID 1963991; calls by dose curve; also: potency is read from the fitted curve at half-maximal effect;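 as to z-score: curves scaled with 100% = DMSO viability and 0% = empty wells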); conditions: CellTiter-Glo, 48 h; for z-score: stronger effect = lower value
# Procedure, shortened: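 UOK109/UOK124/UOK145 (TFE3 fusions, three partners); 500 cells/well; MIPE v4.0, 1912 cpds, 11 conc.; 48 h, 37 C; CellTiter-Glo, 15 min RT; lum. Norm.: DMSO 100%, empty 0%.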
# [2] = qHTS profiling for inhibitors of Plasmodium falciparum proliferation (AID 504749);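 also: 0% = DMSO vehicle and full inhibition = artemisinin control; nearly all actives have a fitted effect of over 60% in size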; conditions: P. falciparum in erythrocytes, SYBR Green DNA, 72 h
# Procedure, shortened: (§1)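 Quantitative HTS: compounds pinned into medium, infected erythrocytes added (0.3% parasitemia, 2.5% hematocrit), 72 h culture at 37 C under 5% CO2. Saponin/Triton lysis with SYBR Green I, overnight RT, then fluorescence read.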
# [3] = tested on: 3D7; assay: as above; conditions: P. falciparum in erythrocytes, SYBR Green DNA, 72 h; series mostly up to 28.7 µM
# Procedure, shortened: as §1
# [4] = tested on: 7G8; assay: as above; conditions: P. falciparum in erythrocytes, SYBR Green DNA, 72 h; series mostly up to 28.7 µM
# Procedure, shortened: as §1
# [5] = tested on: AA1029; assay: as above; conditions: P. falciparum in erythrocytes, SYBR Green DNA, 72 h; series mostly up to 28.7 µM
# Procedure, shortened: as §1
# [6] = tested on: AS120; assay: as above; conditions: P. falciparum in erythrocytes, SYBR Green DNA, 72 h; series mostly up to 28.7 µM
# Procedure, shortened: as §1
# [7] = tested on: ATS189; assay: as above; conditions: P. falciparum in erythrocytes, SYBR Green DNA, 72 h; series mostly up to 28.7 µM
# Procedure, shortened: as §1
# [8] = tested on: ATS95; assay: as above; conditions: P. falciparum in erythrocytes, SYBR Green DNA, 72 h; series mostly up to 28.7 µM
# Procedure, shortened: as §1
# [9] = tested on: C2A; assay: as above; conditions: P. falciparum in erythrocytes, SYBR Green DNA, 72 h; series mostly up to 28.7 µM
# Procedure, shortened: as §1
# [10] = tested on: CP185; assay: as above; conditions: P. falciparum in erythrocytes, SYBR Green DNA, 72 h; series mostly up to 28.7 µM
# Procedure, shortened: as §1
# [11] = TFE3-RCC UOK109 viability, measured here: UOK109 Z-AUC
# [12] = TFE3-RCC viability, measured here: UOK124 Z-AUC
# [13] = TFE3-RCC viability, measured here: UOK145 Z-AUC
# [14] = at 28.7 µM (top of the series), parasite line A
# [15] = at 28.7 µM (top of the series), parasite line B
structure (smiles),measurement,setting,value
O=C(CS(=O)Cc1ccco1)NCC=CCOc1cc(CN2CCCCC2)ccn1 (stereo unspecified),z-score,[1]; [11],0.673
same,z-score,[1]; [12],0.332
same,z-score,[1]; [13],0.715
same,"activity, negative = inhibition",[2]; [14],3.29% (inactive)
same,"activity, negative = inhibition",[2]; [15],-5.5% (inactive)
same,Potency,[3],inactive
same,Potency,[4],inactive
same,Potency,[5],inactive
same,Potency,[6],inactive
same,Potency,[7],inactive
same,Potency,[8],inactive
same,Potency,[9],inactive
same,Potency,[10],inactive
CC(C)CC(=O)N[C@H](C(=O)N[C@H](C(=O)N[C@@H](CC(C)C)[C@@H](O)CC(=O)N[C@@H](C)C(=O)N[C@@H](CC(C)C)[C@@H](O)CC(=O)O)C(C)C)C(C)C (Isovaleryl-VV[Sta]A[Sta]-OH),z-score,[1]; [11],0.353
same,z-score,[1]; [12],0.618
same,z-score,[1]; [13],0.758
c1cnc2cc3c(cc2n1)C1CNCC3C1,z-score,[1]; [11],-0.0233
same,z-score,[1]; [12],0.674
same,z-score,[1]; [13],0.454
C[C@H](Cn1cnc2c(N)ncnc21)OCP(=O)(O)O,z-score,[1]; [11],0.368
same,z-score,[1]; [12],0.295
same,z-score,[1]; [13],0.62
same,"activity, negative = inhibition",[2]; [14],2.65% (inactive)
same,"activity, negative = inhibition",[2]; [15],3.87% (inactive)
same,Potency,[3],inactive
same,Potency,[4],inactive
same,Potency,[5],inactive
same,Potency,[6],inactive
same,Potency,[7],inactive
same,Potency,[8],inactive
same,Potency,[9],inactive
same,Potency,[10],inactive
O=C1c2c(O)cc(O)cc2OC(c2ccc(O)c(O)c2)C1O (stereo unspecified),z-score,[1]; [11],-0.477
same,z-score,[1]; [12],0.528
same,z-score,[1]; [13],0.535
CC1Cc2ccccc2N1NC(=O)c1ccc(Cl)c(S(N)(=O)=O)c1 (stereo unspecified),z-score,[1]; [11],0.928
same,z-score,[1]; [12],0.508
same,z-score,[1]; [13],0.493
Nc1cccc2c1CN(C1CCC(=O)NC1=O)C2=O (stereo unspecified),z-score,[1]; [11],0.87
same,z-score,[1]; [12],1.94
same,z-score,[1]; [13],0.731
same,"activity, negative = inhibition",[2]; [14],12.2% (inactive)
same,"activity, negative = inhibition",[2]; [15],5.27% (inactive)
same,Potency,[3],inactive
same,Potency,[4],inactive
same,Potency,[5],inactive
same,Potency,[6],inactive
same,Potency,[7],inactive
same,Potency,[8],inactive
same,Potency,[9],inactive
same,Potency,[10],inactive
C[C@@H](c1ncncc1F)[C@](O)(Cn1cncn1)c1ccc(F)cc1F,z-score,[1]; [11],0.104
same,z-score,[1]; [12],0.588
same,z-score,[1]; [13],0.181
O=c1c(O)c(-c2ccc(O)cc2O)oc2cc(O)cc(O)c12,z-score,[1]; [11],0.0602
same,z-score,[1]; [12],0.591
same,z-score,[1]; [13],-0.0945
CCOC(=O)C1=C[C@@H](OC(CC)CC)[C@H](NC(C)=O)[C@@H](N)C1,z-score,[1]; [11],0.372
same,z-score,[1]; [12],0.178
same,z-score,[1]; [13],0.414
COC(=O)N[C@H](C(=O)N[C@@H](Cc1ccccc1)[C@@H](O)CN(Cc1ccc(-c2ccccn2)cc1)NC(=O)[C@@H](NC(=O)OC)C(C)(C)C)C(C)(C)C,z-score,[1]; [11],0.351
same,z-score,[1]; [12],-0.0676
same,z-score,[1]; [13],2.98
N[C@@H](Cc1cc(I)c(Oc2cc(I)c(O)c(I)c2)c(I)c1)C(=O)O,z-score,[1]; [11],0.737
same,z-score,[1]; [12],0.682
same,z-score,[1]; [13],0.762
same,"activity, negative = inhibition",[2]; [14],-3.11% (inactive)
same,"activity, negative = inhibition",[2]; [15],-2.18% (inactive)
same,Potency,[3],inactive
same,Potency,[4],inactive
same,Potency,[5],inactive
same,Potency,[6],inactive
same,Potency,[7],inactive
same,Potency,[8],inactive
same,Potency,[9],inactive
same,Potency,[10],inactive
CC(=O)NC[C@H]1CN(c2ccc(N3CCOCC3)c(F)c2)C(=O)O1,z-score,[1]; [11],-0.988
same,z-score,[1]; [12],0.658
same,z-score,[1]; [13],1.47
C[Se]CCC(N)C(=O)O (stereo unspecified),z-score,[1]; [11],1.47
same,z-score,[1]; [12],0.35
same,z-score,[1]; [13],0.0936
same,"activity, negative = inhibition",[2]; [14],6.19% (inactive)
same,"activity, negative = inhibition",[2]; [15],-13.4% (inactive)
same,Potency,[3],inactive
same,Potency,[4],inactive
same,Potency,[5],inactive
same,Potency,[6],inactive
same,Potency,[7],inactive
same,Potency,[8],inactive
same,Potency,[9],inactive
same,Potency,[10],inactive
CCCOc1ccc2nc(NC(=O)OC)[nH]c2c1,Potency,"[1]; TFE3-RCC UOK109 viability, active = Z-AUC below -0.8 in all three lines",7.43 nM (active)
same,z-score,[1]; [11],-2.25
same,z-score,[1]; [12],-3.82
same,z-score,[1]; [13],-2.16
same,"activity, negative = inhibition",[2]; [14],-0.812% (inactive)
same,"activity, negative = inhibition",[2]; [15],13.5% (inactive)
same,Potency,[3],inactive
same,Potency,[4],inactive
same,Potency,[5],inactive
same,Potency,[6],inactive
same,Potency,[7],inactive
same,Potency,[8],inactive
same,Potency,[9],inactive
same,Potency,[10],inactive
CCC1=C(C)CN(C(=O)NCCc2ccc(S(=O)(=O)NC(=O)NC3CCC(C)CC3)cc2)C1=O (stereo unspecified),z-score,[1]; [11],0.704
same,z-score,[1]; [12],0.513
same,z-score,[1]; [13],0.718
same,"activity, negative = inhibition",[2]; [14],6.02% (inactive)
same,"activity, negative = inhibition",[2]; [15],7.16% (inactive)
same,Potency,[3],inactive
same,Potency,[4],inactive
same,Potency,[5],inactive
same,Potency,[6],inactive
same,Potency,[7],inactive
same,Potency,[8],inactive
same,Potency,[9],inactive
same,Potency,[10],inactive
C=CCc1cc(OC)c(O)c(C(=O)NCCO)c1,z-score,[1]; [11],0.957
same,z-score,[1]; [12],0.641
same,z-score,[1]; [13],1.25
same,"activity, negative = inhibition",[2]; [14],6.75% (inactive)
same,"activity, negative = inhibition",[2]; [15],10.3% (inactive)
same,Potency,[3],inactive
same,Potency,[4],inactive
same,Potency,[5],inactive
same,Potency,[6],inactive
same,Potency,[7],inactive
same,Potency,[8],inactive
same,Potency,[9],inactive
same,Potency,[10],inactive
NS(=O)(=O)c1cc(C(=O)O)c(NCc2ccco2)cc1Cl,z-score,[1]; [11],-0.035
same,z-score,[1]; [12],-0.245
same,z-score,[1]; [13],0.387
Cc1ccc(C(=O)c2cc(O)c(O)c([N+](=O)[O-])c2)cc1,z-score,[1]; [11],0.222
same,z-score,[1]; [12],0.88
same,z-score,[1]; [13],0.533
COc1cc(OC)c(C(=O)CCCN2CCCC2)c(OC)c1,z-score,[1]; [11],1.14
same,z-score,[1]; [12],0.362
same,z-score,[1]; [13],-0.41
same,"activity, negative = inhibition","[2]; at 12.8 µM (top of the series), parasite line A",17.5% (inactive)
same,"activity, negative = inhibition","[2]; at 12.8 µM (top of the series), parasite line B",11% (inactive)
same,Potency,[3],inactive
same,Potency,[4],inactive
same,Potency,[5],inactive
same,Potency,[6],inactive
same,Potency,[7],inactive
same,Potency,[8],inactive
same,Potency,[9],inactive
same,Potency,[10],inactive
CC(=O)Nc1ccc(O)cc1,z-score,[1]; [11],1.26
same,z-score,[1]; [12],0.904
same,z-score,[1]; [13],0.696
CC(C)Oc1ccc2c(=O)c(-c3ccccc3)coc2c1,z-score,[1]; [11],0.973
same,z-score,[1]; [12],0.495
same,z-score,[1]; [13],-0.312
O=C(O)c1cc(=O)c2c(OCC(O)COc3cccc4oc(C(=O)O)cc(=O)c34)cccc2o1,z-score,[1]; [11],0.209
same,z-score,[1]; [12],0.177
same,z-score,[1]; [13],-0.326
same,"activity, negative = inhibition",[2]; [14],8.12% (inactive)
same,"activity, negative = inhibition",[2]; [15],15.8% (inactive)
same,Potency,[3],inactive
same,Potency,[4],inactive
same,Potency,[5],inactive
same,Potency,[6],inactive
same,Potency,[7],inactive
same,Potency,[8],inactive
same,Potency,[9],inactive
same,Potency,[10],inactive
CCOC(=O)C(C)Oc1cccc2c(=O)n(CC(=O)Nc3ccc4c(c3)OCCO4)ccc12 (stereo unspecified),z-score,[1]; [11],0.811
same,z-score,[1]; [12],0.396
same,z-score,[1]; [13],0.65
CC(C)(S)[C@@H](N)C(=O)O,z-score,[1]; [11],0.813
same,z-score,[1]; [12],0.506
same,z-score,[1]; [13],1.37
same,"activity, negative = inhibition",[2]; [14],1.57% (inactive)
same,"activity, negative = inhibition",[2]; [15],-13.2% (inactive)
same,Potency,[3],inactive
same,Potency,[4],inactive
same,Potency,[5],inactive
same,Potency,[6],inactive
same,Potency,[7],inactive
same,Potency,[8],inactive
same,Potency,[9],inactive
same,Potency,[10],inactive

# Source: PubChem BioAssay (NCATS)
